According to the supplement of paper PMC10811239:

Key:
Assay in all cases: bioluminescence (viable cell) signal fold change after vs before treatment, normalised to DMSO (ratio); higher = more tumour cell growth / less inhibition
Conditions in all cases: 10 µM; treatment time 6 days
[1] = tested on: LEGO organoid PT (PTEN-/-; TP53-/-)
Method: (§1)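 Luc2-labelled iPSC-derived glioblastoma-like organoids (LEGOs, genotypes PT = PTEN-/-;TP53-/-, PTCC = plus CDKN2A/B-/-, PTN = plus NF1-/-) were treated with 10 uM drug for 6 days (applied every other day) at 37 C. Bioluminescence imaging was done before treatment and 2 days after the last dose. BLI signals were normalised to the DMSO control on the same day and then to the pre-treatment signal (N=3).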

[2] = tested on: LEGO organoid PTCC (PTEN-/-; TP53-/-; CDKN2A-/-; CDKN2B-/-)
Method: as §1

[3] = tested on: LEGO organoid PTN (PTEN-/-; TP53-/-; NF1-/-)
Method: as §1

Row | SMILES | bioluminescence [1] | bioluminescence [2] | bioluminescence [3]
1 | CNCCC(Oc1ccc(C(F)(F)F)cc1)c1ccccc1.Cl (centres undefined) [Fluoxetine hydrochloride] | 0.929 | 1.74 | 0.924
2 | C[C@]12C=CC(=O)C=C1CC[C@@H]1[C@@H]2C(=O)C[C@@]2(C)[C@H]1CC[C@]2(O)C(=O)CO [Prednisone] | 1.13 | 0.989 | 1.29
3 | CCc1c(C)[nH]c2c1C(=O)C(CN1CCOCC1)CC2.Cl (centres undefined) [Molindone hydrochloride] | 0.607 | 1.39 | 1.2
4 | CNCCCN1c2ccccc2CCc2ccccc21.Cl [Desipramine hydrochloride] | 0.858 | 0.744 | 1.22
5 | CN1[C@@H]2CCC[C@H]1C[C@@H](NC(=O)c1nn(C)c3ccccc13)C2.Cl [Granisetron hydrochloride] | 0.715 | 0.701 | 1.92
6 | O=C([O-])CCCc1ccccc1.[Na+] [Sodium Phenylbutyrate] | 1.37 | 0.911 | 3.02
7 | Cc1nc2n(c(=O)c1CCN1CCC(c3noc4cc(F)ccc34)CC1)CCCC2 [Risperidal] | 1.57 | 1.93 | 1.31
8 | Cl.OC(CCN1CCCC1)(c1ccccc1)C1CCCCC1 (centres undefined) [Procyclidine hydrochloride] | 1.48 | 0.919 | 0.656
9 | CN1CC(=O)N2[C@H](c3ccc4c(c3)OCO4)c3[nH]c4ccccc4c3C[C@@H]2C1=O [Tadalafil] | 1.59 | 1.47 | 0.562
10 | Cl.O=C1CC2(CCCC2)CC(=O)N1CCCCN1CCN(c2ncccn2)CC1 [Buspirone hydrochloride] | 1.22 | 1.47 | 0.759
11 | C#CCN[C@@H]1CCc2ccccc21.CS(=O)(=O)O [Rasagiline Mesylate] | 0.604 | 2.02 | 1.25
12 | FC(F)(F)c1ccc(CNc2ccc(Cc3c[nH]c4ncc(Cl)cc34)cn2)cn1 [Pexidartinib] | 0.7 | 3.05 | 0.351
13 | CC/C(=C(\c1ccccc1)c1ccc(OCCN(C)C)cc1)c1ccccc1.O=C(O)CC(O)(CC(=O)O)C(=O)O [Tamoxifen Z-isomer citrate] | 0.933 | 1.41 | 6.34
14 | CS(=O)(=O)c1ccc(C(=O)Nc2ccc(Cl)c(-c3ccccn3)c2)c(Cl)c1 [Vismodegib] | 0.63 | 2.45 | 0.888
15 | CO[C@H]1C(=O)[C@]2(C)[C@@H](OC)C[C@H]3OC[C@@]3(OC(C)=O)[C@H]2[C@H](OC(=O)c2ccccc2)[C@]2(O)C[C@H](OC(=O)[C@H](O)[C@@H](NC(=O)OC(C)(C)C)c3ccccc3)C(C)=C1C2(C)C [Cabazitaxel] | 1.15 | 7.3 | 0.429
16 | COc1cc(Nc2ncc(F)c(Nc3ccc4c(n3)N(COP(=O)(O)O)C(=O)C(C)(C)O4)n2)cc(OC)c1OC [Fostamatinib] | 0.0894 | 0.182 | 0.0646
17 | CC1=C(/C=C/C(C)=C/C=C/C(C)=C/C(=O)O)C(C)(C)CCC1 [Tretinoin] | 0.834 | 0.531 | 1.41
18 | CC[C@H](C)C(=O)O[C@H]1C[C@@H](C)C=C2C=C[C@H](C)[C@H](CC[C@@H]3C[C@@H](O)CC(=O)O3)[C@H]21 [Lovastatin] | 1.33 | 1.02 | 0.3
19 | Nc1nc2c(ncn2COC(CO)CO)c(=O)[nH]1 [Ganciclovir] | 4.35 | 1.62 | 2.38
20 | Cc1ccnc2c1NC(=O)c1cccnc1N2C1CC1 [Nevirapine] | 2.15 | 0.901 | 1.73
21 | Cc1[nH]c(=O)c(C#N)cc1-c1ccncc1 [Milrinone] | 1.11 | 1.63 | 1.34

Row | SMILES | bioluminescence [1] | bioluminescence [2] | bioluminescence [3]
22 | Cc1ncc([N+](=O)[O-])n1CCO [Metronidazole] | 0.839 | 0.966 | 1.56
23 | CC1=C(CC(=O)O)c2cc(F)ccc2/C1=C\c1ccc(S(C)=O)cc1 (centres undefined) [Sulindac] | 2.8 | 1.38 | 1.47
24 | O=C1Nc2ccc(Cl)cc2[C@@](C#CC2CC2)(C(F)(F)F)O1 [Efavirenz] | 0.965 | 1.96 | 0.908
25 | CN(C)CCc1c[nH]c2ccc(C[C@H]3COC(=O)N3)cc12 [Zolmitriptan] | 0.724 | 1.52 | 1.34
26 | Cl.CNCC\C=C1\c2ccccc2CCc2ccccc12 [Nortriptyline hydrochloride] | 0.795 | 0.717 | 0.835
27 | CC[C@]1(O)C[C@H]2C[N@](CCc3c([nH]c4ccccc34)[C@@](C(=O)OC)(c3cc4c(cc3OC)N(C=O)[C@H]3[C@@](O)(C(=O)OC)[C@H](OC(C)=O)[C@]5(CC)C=CCN6CC[C@]43[C@@H]65)C2)C1.O=S(=O)(O)O [Vincristine sulfate] | 0.224 | 2.47 | 0.8
28 | CNS(=O)(=O)CCc1ccc2[nH]cc(C3CCN(C)CC3)c2c1.Cl [Naratriptan hydrochloride] | 0.774 | 0.859 | 1.2
29 | N[C@@H](Cc1ccc(O)c(O)c1)C(=O)O [Levodopa] | 0.963 | 1.76 | 1.33
30 | O=C([O-])Cc1ccccc1Nc1c(Cl)cccc1Cl.[Na+] [Diclofenac sodium] | 0.777 | 1.05 | 1.75
31 | NS(=O)(=O)Cc1noc2ccccc12 [Zonisamide] | 0.521 | 1.19 | 1.19
32 | CN(Cc1cnc2nc(N)nc(N)c2n1)c1ccc(C(=O)N[C@@H](CCC(=O)O)C(=O)O)cc1 [Methotrexate] | 1.94 | 1.34 | 0.813
33 | NC(=O)OCC(COC(N)=O)c1ccccc1 [Felbamate] |  | 3.87 | 0.547
34 | CC(=O)O.Cc1c(-c2ccc(O)cc2)n(Cc2ccc(OCCN3CCCCCC3)cc2)c2ccc(O)cc12 [Bazedoxifene acetate] |  | 1.37 | 0.0363
35 | Cc1nc2c([nH]1)CCN(C(=O)c1ccc(NC(=O)c3ccccc3-c3ccccc3)cc1)c1ccccc1-2.Cl [Conivaptan hydrochloride] |  | 3.25 | 0.375
36 | C[C@@H]1O[C@]2(CS1)CN1CCC2CC1.C[C@@H]1O[C@]2(CS1)CN1CCC2CC1.Cl.Cl.O [Cevimeline hydrochloride hemihydrate] |  | 1.04 | 0.522
37 | CCN(CC)CC#CCOC(=O)C(O)(c1ccccc1)C1CCCCC1 (centres undefined) [Oxybutynin] |  | 0.776 | 1.53
38 | Cl.O=C1c2cccc3c2[C@H](CCC3)CN1[C@@H]1CN2CCC1CC2 [Palonosetron hydrochloride] |  | 0.952 | 1.4
39 | CC(=O)OCC(=O)[C@@]1(O)[C@H](C)C[C@H]2[C@@H]3CCC4=CC(=O)C=C[C@]4(C)[C@@]3(F)[C@@H](O)C[C@@]21C [Dexamethason acetate] |  | 0.467 | 1.53
40 | CCN(CC)CC(=O)Nc1c(C)cccc1C.Cl [Lidocaine hydrochloride] |  | 1.11 | 1.08
41 | O=c1cc(O)c(Cl)c[nH]1 [Gimeracil] |  | 0.774 | 1.25
42 | CCCNS(=O)(=O)Nc1ncnc(OCCOc2ncc(Br)cn2)c1-c1ccc(Br)cc1 [Macitentan] |  | 0.835 | 0.938

Row | SMILES | bioluminescence [1] | bioluminescence [2] | bioluminescence [3]
43 | O=C1[N-]C(=O)C(c2ccccc2)(c2ccccc2)N1.[Na+] [Phenytoin sodium] |  | 1.45 | 0.866
44 | O=c1[nH]c(=O)n(C2CCCO2)cc1F (centres undefined) [Tegafur] |  | 1.14 | 0.727
45 | CCc1nc(N)nc(N)c1-c1ccc(Cl)cc1 [Pyrimethamine] |  | 1.06 | 0.803
46 | CCC1(c2ccccc2)C(=O)NCNC1=O [Primidone] |  | 0.824 | 0.89
47 | Clc1ccc2c(c1)C(N1CCNCC1)=Nc1ccccc1O2 [Amoxapine] |  | 1.25 | 0.981
48 | C[C@]12CC[C@@H]3c4ccc(O)cc4CC[C@H]3[C@@H]1CC[C@@H]2O [Estradiol] |  | 0.435 | 1.18
49 | Cc1cc(C)cc(OCC2CNC(=O)O2)c1 (centres undefined) [Metaxalone] |  | 1.35 | 1.62
50 | OC[C@H]1O[C@@H](n2cnc3c2NC=NC[C@H]3O)C[C@@H]1O [Pentostatin] |  | 0.797 | 1.59
51 | CC(=O)NCCCS(=O)(=O)[O-].CC(=O)NCCCS(=O)(=O)[O-].[Ca+2] [Acamprosate calcium] |  | 0.374 | 1.11
52 | Cl.Nc1c2c(nc3ccccc13)CCCC2.O [Tacrine hydrochloride hydrate] |  | 0.819 | 1.22
53 | CC(=O)Nc1ccc(O)cc1 [Acetaminophen] |  | 0.686 | 0.918
54 | Nc1ncnc2c1ncn2[C@@H]1O[C@H](CO)[C@@H](O)[C@H]1OP(=O)(O)O [Adenosine-2'-monophosphate] |  | 1.96 | 1.26
55 | CN(C)CCc1c[nH]c2ccc(CS(=O)(=O)N3CCCC3)cc12.O=C(O)CC(O)C(=O)O [Almotriptan Malate] |  | 0.868 | 0.959
56 | O=c1[nH]cnc2c1ncn2[C@H]1CC[C@@H](CO)O1 [Didanosine] |  | 4.18 | 0.81
57 | N=C(N)NCCCC[C@@H]1NC(=O)CCSSC[C@@H](C(N)=O)NC(=O)[C@@H]2CCCN2C(=O)[C@H](Cc2c[nH]c3ccccc23)NC(=O)[C@H](CC(=O)O)NC(=O)CNC1=O [Eptifibatide] |  | 0.768 | 0.917
58 | CO/N=C(\C(=O)N[C@@H]1C(=O)N2C(C(=O)[O-])=C(C[N+]3(C)CCCC3)CS[C@H]12)c1csc(N)n1.Cl.Cl.O [Cefepime Dihydrochloride Monohydrate] |  | 0.833 | 1.59
59 | CN(C)C(=N)NC(=N)N.Cl [Metformin hydrochloride] |  | 1.27 | 1.35
60 | COc1ccc(Cl)cc1C(=O)NCCc1ccc(S(=O)(=O)NC(=O)NC2CCCCC2)cc1 [Glyburide] |  | 1.51 | 1.61
61 | S=c1nc[nH]c2nc[nH]c12 [Mercaptopurine] |  | 1.6 | 0.946
